Results filed as inconclusive are left out. Active and inactive are the calls of the source. Unless noted, calls come from the whole dose curve; as a rule, active = well fitted curve in the direction sought with a large enough effect in the repeat runs; inconclusive = weak or mixed curves; inactive = no such curve, though single readings can be large; an effect the other way counts as inactive or inconclusive.
What was measured:
[1] = target: Thyrotropin-releasing hormone receptor (Homo sapiens) (UniProt P34981); test: qHTS assay to identify small molecule agonists of the thyrotropin-releasing hormone receptor (TRHR) signaling pathway (AID 1346891; calls by dose curve;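 note: HEK293 cells expressing TRHR with calcium dye readout; series mostly up to about 58 µM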)
Procedure, shortened: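 Overnight-plated (18 h, 37 °C, 5% CO2) TRHR-Hek293 cells; 2 h calcium dye at 37 °C; compound in DMSO; 3-min kinetic fluorescence read.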

[2] = Human pregnane X receptor (PXR) small molecule agonists, qHTS cell viability counter screen (AID 1346977); note: nearly all actives have a fitted effect of over 50% in size
Procedure, shortened: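 After a 5hr pre-incubation, PXR-Luc HepG2 cells received compounds plus positive control in DMSO and were kept 24hr at 37C. Cell viability was quantified by fluorescence from CellTiter-Fluor added for the final hour.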

[3] = Caspase-3/7 induction in HepG2 cells by small molecules, qHTS assay (AID 1346978); note: nearly all actives have a fitted effect of over 15% in size
Procedure, shortened: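 Caspase-3/7 induction was measured by Caspase-Glo 3/7 luminescence (30 min, room temperature) after a 17 hr compound exposure of wild-type HepG2 cells seeded at 2,000 per well and pre-incubated 5 hr.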

[4] = Caspase-3/7 induction in CHO-K1 cells by small molecules, qHTS cell viability counter screen (AID 1346979); note: nearly all actives have a fitted effect of over 35% in size
Procedure, shortened: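 Multiplexed with Caspase-Glo 3/7 in CHO-K1 cells, this counter screen added CellTiter-Fluor after 16hr of compound exposure and recorded fluorescence 1hr later.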

[5] = Caspase-3/7 induction in CHO-K1 cells by small molecules, qHTS assay (AID 1346980); note: nearly all actives have a fitted effect of over 15% in size
Procedure, shortened: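 Luminescent Caspase-Glo 3/7 read (30min, room temperature) quantified apoptosis induction. Cells were wild-type CHO-K1, treated with compound for 17hr at 37 C and 5% CO2.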

[6] = Caspase-3/7 induction in HepG2 cells by small molecules, qHTS cell viability counter screen (AID 1346981); note: series mostly up to about 92 µM; nearly all actives have a fitted effect of over 30% in size
Procedure, shortened: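 In this quantitative HTS counter screen, compounds delivered in DMSO were left on unmodified HepG2 cells for 16 hr at 37 C. Viability was then determined fluorometrically with CellTiter-Fluor, in parallel with caspase-3/7 induction in the same wells.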

[7] = target: Nuclear receptor subfamily 1 group I member 2 (Homo sapiens) (UniProt O75469); test: Human pregnane X receptor (PXR) small molecule agonists, qHTS assay (AID 1346982); note: nearly all actives have a fitted effect of over 35% in size; note: potency is the fitted concentration of half-maximal effect
Procedure, shortened: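 Reporter HepG2 cells expressing PXR-Luc are cultured in charcoal-stripped FBS (5%), treated with compounds for 24 hr at 37 C, and assayed by ONE-Glo luminescence after 30 min at room temperature.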

[8] = target: Nuclear receptor subfamily 1 group I member 2 (Rattus norvegicus) (UniProt Q9R1A7); test: Rat pregnane X receptor (rPXR) activation by small molecules, qHTS assay (AID 1346983); settings: rPXR luciferase reporter cells, One-Glo luminescence, 24 h; max activation: stronger effect = higher value; note: nearly all actives have a fitted effect of over 20% in size
Procedure, shortened: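 Luminescent readout (One-Glo luciferase, 30 min room temperature) followed 24 hr compound treatment at 37 C of rPXR cells plated 2,000 per well and preincubated 5hr; qHTS format with compounds delivered in DMSO.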

[9] = target: Nuclear receptor subfamily 1 group I member 2 (Homo sapiens) (UniProt O75469); test: CYP3A4 induction through human pregnane X receptor (PXR) by small molecules, qHTS assay (AID 1346984); note: nearly all actives have a fitted effect of over 40% in size
Procedure, shortened: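 Induction measured in HepG2-based DPX-2 cells co-expressing human PXR and a CYP3A4 promoter-driven luciferase. After a 24-hour compound exposure, cells received CYP3A4 luciferin substrate at 3uM final for 3 hours, and light output was then recorded.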

[10] = target: Nuclear receptor subfamily 1 group I member 2 (Homo sapiens) (UniProt O75469); test: Human pregnane X receptor (PXR) activation by small molecules, qHTS assay (AID 1346985); note: nearly all actives have a fitted effect of over 40% in size
Procedure, shortened: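 DPX-2 cells (HepG2 co-transfected with a PXR response element and a CYP3A4-promoter luciferase construct) were seeded at 2,000 per well, rested 5 hr at 37C, then exposed to DMSO-dissolved compounds for 24 hr. Activation was read as luciferase luminescence.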

[11] = target: Cytochrome P450 2D6 (Homo sapiens) (UniProt P10635); test: Cytochrome P450 Family 2 Subfamily D Member 6 (CYP2D6) small molecule antagonists: luciferase reporter qHTS assay (AID 1671196); note: nearly all actives have a fitted effect of over 50% in size; note: potency is the fitted concentration of half-maximal effect
Procedure, shortened: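 Test chemicals meet CYP2D6 plus proluciferin substrate (10 min, RT); NADPH regenerating solution then drives turnover for 1 h. Detection reagent halts the reaction; luminescence measured after 20 min.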

[12] = target: Cytochrome P450 2C19 (Homo sapiens) (UniProt P33261); test: Cytochrome P450 Family 2 Subfamily C Member 19 (CYP2C19) small molecule antagonists: luciferase reporter qHTS assay (AID 1671197); note: nearly all actives have a fitted effect of over 65% in size; note: potency is the fitted concentration of half-maximal effect
Procedure, shortened: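 First, compounds are pinned into enzyme-substrate mix and held 10 min at room temperature. Second, NADPH regeneration solution is added and plates incubate 1 h at 37C. Third, detection reagent is added and luminescence read after 20 min.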

[13] = target: Cytochrome P450 1A2 (Homo sapiens) (UniProt P05177); test: Cytochrome P450 Family 1 Subfamily A Member 2 (CYP1A2) small molecule antagonists: luciferase reporter qHTS assay (AID 1671199); note: nearly all actives have a fitted effect of over 50% in size; note: potency is the fitted concentration of half-maximal effect
Procedure, shortened: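 Steps: enzyme-substrate mix dispensed; test compounds and furafylline control pinned in; 10 min room temperature; NADPH regeneration solution added, 1 h; reaction stopped with luciferin detection reagent; luminescence read after 20 min.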

[14] = target: Cytochrome P450 3A4 (Homo sapiens) (UniProt P08684); test: Cytochrome P450 Family 3 Subfamily A Member 4 (CYP3A4) small molecule antagonists: luciferase reporter qHTS assay (AID 1671201); note: nearly all actives have a fitted effect of over 50% in size; note: potency is the fitted concentration of half-maximal effect
Procedure, shortened: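 Room-temperature assay throughout: 10 min compound–enzyme/substrate preincubation, 1 h reaction after NADPH regeneration solution, 20 min detection. Luciferin formed from proluciferin substrate is quantified by luminescence.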

[15] = target: Cytochrome P450 2C9 (Homo sapiens) (UniProt P11712); test: Cytochrome P450 Family 2 Subfamily C Member 9 (CYP2C9) small molecule antagonists: luciferase reporter qHTS assay (AID 1671198); note: nearly all actives have a fitted effect of over 50% in size; note: potency is the fitted concentration of half-maximal effect
Procedure, shortened: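 Enzyme-substrate mix preincubated with compound 10 min at room temperature; reaction started with NADPH regeneration solution, 1 h 37C. Luminescent luciferin product read after 20 min detection reagent.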

[16] = target: Voltage-gated inwardly rectifying potassium channel KCNH2 (Homo sapiens) (UniProt Q12809); test: Human Ether-a-go-go-Related Gene (hERG) channel small molecule antagonists: fluorescence cell-based qHTS assay (AID 1671200); note: nearly all actives have a fitted effect of over 50% in size; note: potency is the fitted concentration of half-maximal effect
Procedure, shortened: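 Cell line hERG-U2OS; dye FluxOR II, 1 h RT dark; Tl+ stimulus; ex 480/em 540 nm, read each second for 2 min.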
% is set by controls: 0 for no effect and ±100 for the full control effect.

Nuclear receptor subfamily 1 group I member 2 (Rattus norvegicus), sequence (Q9R1A7 whole entry, looked up): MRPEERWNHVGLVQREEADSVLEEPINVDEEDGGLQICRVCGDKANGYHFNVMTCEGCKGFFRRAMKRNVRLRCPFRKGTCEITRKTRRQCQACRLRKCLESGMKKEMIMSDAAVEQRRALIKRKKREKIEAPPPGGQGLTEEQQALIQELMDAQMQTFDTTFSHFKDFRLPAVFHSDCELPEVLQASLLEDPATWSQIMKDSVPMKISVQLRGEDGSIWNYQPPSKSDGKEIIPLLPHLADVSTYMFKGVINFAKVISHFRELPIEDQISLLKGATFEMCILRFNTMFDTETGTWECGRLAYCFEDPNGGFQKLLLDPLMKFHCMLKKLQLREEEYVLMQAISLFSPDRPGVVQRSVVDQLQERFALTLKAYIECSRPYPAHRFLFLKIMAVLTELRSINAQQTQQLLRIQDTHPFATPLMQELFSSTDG
Voltage-gated inwardly rectifying potassium channel KCNH2 (Homo sapiens), sequence (Q12809 whole entry, looked up): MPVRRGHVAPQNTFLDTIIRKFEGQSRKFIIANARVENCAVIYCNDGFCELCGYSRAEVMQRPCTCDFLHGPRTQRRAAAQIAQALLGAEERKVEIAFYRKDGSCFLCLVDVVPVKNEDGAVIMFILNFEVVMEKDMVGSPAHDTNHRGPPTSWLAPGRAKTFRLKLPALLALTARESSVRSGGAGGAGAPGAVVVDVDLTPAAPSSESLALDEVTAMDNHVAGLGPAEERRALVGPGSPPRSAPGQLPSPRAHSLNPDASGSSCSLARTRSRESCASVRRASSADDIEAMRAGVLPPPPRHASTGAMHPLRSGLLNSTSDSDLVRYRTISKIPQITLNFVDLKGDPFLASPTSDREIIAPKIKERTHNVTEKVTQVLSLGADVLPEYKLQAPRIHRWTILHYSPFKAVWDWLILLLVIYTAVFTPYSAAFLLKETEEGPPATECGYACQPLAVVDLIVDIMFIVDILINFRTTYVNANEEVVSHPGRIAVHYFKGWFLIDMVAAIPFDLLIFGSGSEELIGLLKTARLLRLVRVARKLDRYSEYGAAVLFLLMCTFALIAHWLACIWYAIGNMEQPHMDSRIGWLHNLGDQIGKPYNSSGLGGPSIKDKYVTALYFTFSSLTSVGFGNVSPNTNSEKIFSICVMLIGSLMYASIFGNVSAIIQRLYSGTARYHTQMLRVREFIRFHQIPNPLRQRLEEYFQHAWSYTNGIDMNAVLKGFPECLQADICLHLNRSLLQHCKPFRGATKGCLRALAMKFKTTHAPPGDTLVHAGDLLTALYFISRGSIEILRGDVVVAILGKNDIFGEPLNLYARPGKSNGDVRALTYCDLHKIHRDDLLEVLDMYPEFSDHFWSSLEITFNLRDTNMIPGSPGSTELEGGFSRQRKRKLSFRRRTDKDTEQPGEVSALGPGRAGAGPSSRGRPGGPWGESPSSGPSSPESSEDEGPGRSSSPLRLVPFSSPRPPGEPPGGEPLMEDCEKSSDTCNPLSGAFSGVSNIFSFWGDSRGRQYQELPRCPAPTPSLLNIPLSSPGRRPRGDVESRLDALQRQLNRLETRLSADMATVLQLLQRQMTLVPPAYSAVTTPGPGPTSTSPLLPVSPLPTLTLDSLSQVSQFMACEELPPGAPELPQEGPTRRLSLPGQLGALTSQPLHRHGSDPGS
Cytochrome P450 2D6 (Homo sapiens), sequence (P10635 whole entry, looked up): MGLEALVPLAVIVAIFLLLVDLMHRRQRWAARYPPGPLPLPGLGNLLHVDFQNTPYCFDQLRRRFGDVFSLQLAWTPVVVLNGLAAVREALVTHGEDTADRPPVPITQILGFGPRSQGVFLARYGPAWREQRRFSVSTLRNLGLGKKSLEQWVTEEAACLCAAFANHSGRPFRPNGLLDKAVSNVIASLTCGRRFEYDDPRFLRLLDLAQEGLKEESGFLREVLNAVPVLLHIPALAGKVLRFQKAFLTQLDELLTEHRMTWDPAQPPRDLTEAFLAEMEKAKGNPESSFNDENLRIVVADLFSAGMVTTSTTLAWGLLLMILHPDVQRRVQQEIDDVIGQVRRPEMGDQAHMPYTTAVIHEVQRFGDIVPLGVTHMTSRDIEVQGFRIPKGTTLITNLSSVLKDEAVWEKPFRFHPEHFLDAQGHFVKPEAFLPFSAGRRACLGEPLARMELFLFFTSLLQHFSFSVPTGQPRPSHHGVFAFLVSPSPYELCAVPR
Cytochrome P450 3A4 (Homo sapiens), sequence (P08684 whole entry, looked up): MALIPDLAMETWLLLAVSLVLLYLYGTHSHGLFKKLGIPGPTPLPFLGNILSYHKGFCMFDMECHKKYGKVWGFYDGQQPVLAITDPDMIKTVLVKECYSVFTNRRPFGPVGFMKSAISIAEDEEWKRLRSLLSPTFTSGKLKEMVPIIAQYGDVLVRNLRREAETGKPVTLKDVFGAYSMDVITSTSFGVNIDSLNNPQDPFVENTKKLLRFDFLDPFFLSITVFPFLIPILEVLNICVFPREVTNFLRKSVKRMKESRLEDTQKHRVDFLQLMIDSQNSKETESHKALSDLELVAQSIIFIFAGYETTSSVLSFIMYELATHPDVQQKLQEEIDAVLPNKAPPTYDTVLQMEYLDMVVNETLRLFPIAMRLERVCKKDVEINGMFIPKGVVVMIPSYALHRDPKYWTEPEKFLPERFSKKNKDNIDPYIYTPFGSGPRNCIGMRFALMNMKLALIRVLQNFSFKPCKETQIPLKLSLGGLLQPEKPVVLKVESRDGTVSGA
Cytochrome P450 1A2 (Homo sapiens), sequence (P05177 whole entry, looked up): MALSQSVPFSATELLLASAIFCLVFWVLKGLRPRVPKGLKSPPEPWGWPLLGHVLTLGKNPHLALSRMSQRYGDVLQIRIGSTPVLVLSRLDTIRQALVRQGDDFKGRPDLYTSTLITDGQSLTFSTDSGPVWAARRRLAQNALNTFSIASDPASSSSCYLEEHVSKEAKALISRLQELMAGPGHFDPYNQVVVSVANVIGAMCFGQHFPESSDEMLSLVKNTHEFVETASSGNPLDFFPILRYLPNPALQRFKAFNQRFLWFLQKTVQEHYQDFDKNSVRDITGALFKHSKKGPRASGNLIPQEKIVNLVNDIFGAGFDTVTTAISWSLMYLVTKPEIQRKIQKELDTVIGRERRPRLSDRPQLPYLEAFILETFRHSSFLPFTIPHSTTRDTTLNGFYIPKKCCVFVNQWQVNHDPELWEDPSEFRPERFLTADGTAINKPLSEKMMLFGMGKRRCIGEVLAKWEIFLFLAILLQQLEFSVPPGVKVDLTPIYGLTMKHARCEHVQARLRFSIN
Cytochrome P450 2C19 (Homo sapiens), sequence (P33261 whole entry, looked up): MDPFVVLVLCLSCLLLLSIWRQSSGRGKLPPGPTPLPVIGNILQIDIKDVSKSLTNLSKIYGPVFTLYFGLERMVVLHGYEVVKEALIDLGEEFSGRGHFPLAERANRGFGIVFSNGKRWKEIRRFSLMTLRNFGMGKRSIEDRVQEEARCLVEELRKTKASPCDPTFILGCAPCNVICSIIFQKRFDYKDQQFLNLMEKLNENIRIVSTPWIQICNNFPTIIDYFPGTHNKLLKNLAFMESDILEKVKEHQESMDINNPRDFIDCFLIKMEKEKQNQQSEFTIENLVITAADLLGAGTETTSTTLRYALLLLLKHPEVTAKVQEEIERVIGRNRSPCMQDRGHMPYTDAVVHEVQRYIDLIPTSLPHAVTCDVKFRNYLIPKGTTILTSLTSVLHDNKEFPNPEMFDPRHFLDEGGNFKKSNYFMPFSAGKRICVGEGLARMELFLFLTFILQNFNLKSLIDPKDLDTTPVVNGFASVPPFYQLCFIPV
Cytochrome P450 2C9 (Homo sapiens), sequence (P11712 whole entry, looked up): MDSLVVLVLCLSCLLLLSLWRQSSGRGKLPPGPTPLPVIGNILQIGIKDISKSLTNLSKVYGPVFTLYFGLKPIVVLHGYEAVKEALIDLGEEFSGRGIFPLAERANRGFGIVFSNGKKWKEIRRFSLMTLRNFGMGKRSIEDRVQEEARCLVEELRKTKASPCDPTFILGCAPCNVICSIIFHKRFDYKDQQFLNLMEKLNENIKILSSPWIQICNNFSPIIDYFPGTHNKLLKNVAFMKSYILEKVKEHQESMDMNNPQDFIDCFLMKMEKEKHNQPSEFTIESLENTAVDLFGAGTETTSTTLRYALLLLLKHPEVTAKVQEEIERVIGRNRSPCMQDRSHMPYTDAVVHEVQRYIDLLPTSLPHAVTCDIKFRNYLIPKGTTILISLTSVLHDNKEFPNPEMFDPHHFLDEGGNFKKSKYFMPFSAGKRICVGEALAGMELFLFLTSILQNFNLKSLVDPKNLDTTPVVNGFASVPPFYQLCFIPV
Nuclear receptor subfamily 1 group I member 2 (Homo sapiens), sequence (O75469 whole entry, looked up): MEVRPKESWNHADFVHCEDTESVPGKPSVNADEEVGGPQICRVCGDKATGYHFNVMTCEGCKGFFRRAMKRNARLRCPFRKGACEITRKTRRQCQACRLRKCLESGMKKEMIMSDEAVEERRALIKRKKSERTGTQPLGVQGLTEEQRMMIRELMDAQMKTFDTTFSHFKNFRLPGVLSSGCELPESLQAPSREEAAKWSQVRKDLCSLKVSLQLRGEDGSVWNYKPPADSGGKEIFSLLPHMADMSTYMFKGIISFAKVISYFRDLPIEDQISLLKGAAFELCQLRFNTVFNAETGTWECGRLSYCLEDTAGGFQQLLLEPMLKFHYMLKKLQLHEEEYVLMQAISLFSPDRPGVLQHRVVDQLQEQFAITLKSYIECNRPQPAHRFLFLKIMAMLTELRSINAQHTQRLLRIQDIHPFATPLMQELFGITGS
Thyrotropin-releasing hormone receptor (Homo sapiens), sequence (P34981 whole entry, looked up): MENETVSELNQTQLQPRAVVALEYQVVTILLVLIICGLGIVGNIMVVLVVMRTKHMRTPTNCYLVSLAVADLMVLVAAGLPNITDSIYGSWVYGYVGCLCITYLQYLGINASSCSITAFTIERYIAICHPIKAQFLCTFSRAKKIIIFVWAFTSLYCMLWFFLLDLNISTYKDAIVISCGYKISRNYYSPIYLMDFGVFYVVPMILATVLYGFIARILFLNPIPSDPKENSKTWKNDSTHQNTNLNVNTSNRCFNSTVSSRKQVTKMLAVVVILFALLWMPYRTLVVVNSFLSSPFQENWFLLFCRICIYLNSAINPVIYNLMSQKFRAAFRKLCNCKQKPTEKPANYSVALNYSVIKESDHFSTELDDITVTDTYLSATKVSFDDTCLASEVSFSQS

CCN(CC)CC1CCCCN1CC(=O)N1c2ccccc2C(=O)Nc2cccnc21 (stereo unspecified)
inactive: Potency [1] | Potency [2] | Potency [3] | Potency [4] | outcome [5] | Potency [6] | Potency [7] | max activation [8] -0.899% | Potency [9] | Potency [10] | Potency [11] | Potency [12] | Potency [13]
active: Potency [14] 6.92 µM

CN(CC1(C)CCCO1)S(=O)(=O)c1ccc(Cl)c(S(N)(=O)=O)c1 (stereo unspecified)
active: Potency [7] 10.6 µM
inactive: Potency [1] | Potency [2] | Potency [3] | Potency [4] | outcome [5] | Potency [6] | Potency [11] | Potency [12] | Potency [15] | Potency [13] | Potency [16]

COc1cc(C)ccc1C(C)C
inactive: Potency [1] | Potency [2] | Potency [3] | Potency [4] | outcome [5] | Potency [6] | Potency [7] | Potency [11] | Potency [12] | Potency [15] | Potency [13] | Potency [16] | Potency [14]

CC(=O)N(CC(O)CN(C(C)=O)c1c(I)c(C(=O)NCC(O)CO)c(I)c(C(=O)NCC(O)CO)c1I)c1c(I)c(C(=O)NCC(O)CO)c(I)c(C(=O)NCC(O)CO)c1I (stereo unspecified)
inactive: Potency [1] | Potency [2] | Potency [3] | Potency [4] | outcome [5] | Potency [6] | Potency [7] | max activation [8] -0.58% | Potency [9] | Potency [10] | Potency [11] | Potency [12] | Potency [15] | Potency [16] | Potency [14]

CCOC(=O)[C@H](CCc1ccccc1)N[C@@H](C)C(=O)N1Cc2cc(OC)c(OC)cc2C[C@H]1C(=O)O
active: Potency [15] 15.5 µM
inactive: Potency [1] | Potency [2] | Potency [3] | Potency [4] | outcome [5] | Potency [6] | Potency [7] | max activation [8] -0.0593% | Potency [9] | Potency [11]

CCOC(=O)c1ccccc1O
inactive: Potency [1] | Potency [2] | Potency [3] | Potency [4] | outcome [5] | Potency [6] | Potency [7] | max activation [8] -7.66% | Potency [9] | Potency [10] | Potency [11] | Potency [12] | Potency [15] | Potency [13] | Potency [14]

Cc1nnc(SCC2=C(C(=O)O)N3C(=O)[C@@H](NC(=O)Cn4cnnn4)[C@H]3SC2)s1
inactive: Potency [1] | Potency [2] | Potency [3] | Potency [4] | outcome [5] | Potency [6] | Potency [7] | max activation [8] -4.1% | Potency [9] | Potency [10] | Potency [11] | Potency [12] | Potency [16] | Potency [14]

CCN[C@H]1CN(CCCOC)S(=O)(=O)c2sc(S(N)(=O)=O)cc21
inactive: Potency [1] | Potency [2] | Potency [3] | Potency [4] | outcome [5] | Potency [6] | Potency [7] | max activation [8] -3.62% | Potency [9] | Potency [10] | Potency [11] | Potency [15] | Potency [13] | Potency [16] | Potency [14]

Cc1cc(NS(=O)(=O)c2ccc(N)cc2)nc(C)n1
inactive: Potency [1] | Potency [2] | Potency [3] | Potency [4] | outcome [5] | Potency [6] | Potency [7] | max activation [8] 1.05% | Potency [9] | Potency [10] | Potency [11] | Potency [12] | Potency [15] | Potency [13] | Potency [16] | Potency [14]

CC1CN(c2ccccc2)NC1=O (stereo unspecified)
active: Potency [7] 54.5 µM | Potency [11] 31.7 µM | Potency [12] 12.6 µM | Potency [15] 20 µM | Potency [13] 22.4 µM
inactive: Potency [1] | Potency [2] | Potency [3] | Potency [4] | outcome [5] | Potency [6]

COc1cc(Cl)ccc1Cl
inactive: Potency [1] | Potency [2] | Potency [3] | Potency [4] | outcome [5] | Potency [6] | Potency [7] | Potency [11] | Potency [12] | Potency [15] | Potency [16] | Potency [14]
active: Potency [13] 36.3 µM

CC(C)O
inactive: Potency [1] | Potency [2] | Potency [3] | Potency [4] | outcome [5] | Potency [6] | Potency [7] | max activation [8] -2.1% | Potency [9] | Potency [10] | Potency [11] | Potency [12] | Potency [15] | Potency [16] | Potency [14]

CN1[C@@H]2CC[C@H]1CC(OC(=O)c1c[nH]c3ccccc13)C2 (stereo partly specified)
inactive: Potency [1] | Potency [2] | Potency [3] | Potency [4] | outcome [5] | Potency [6] | Potency [7] | Potency [12] | Potency [15] | Potency [13] | Potency [14]
active: Potency [11] 15.5 µM | Potency [16] 19 µM

CS(=O)(=O)c1ccc([C@@H](O)[C@@H](CF)NC(=O)C(Cl)Cl)cc1
active: Potency [12] 21.9 µM
inactive: Potency [1] | Potency [2] | Potency [3] | Potency [4] | outcome [5] | Potency [6] | Potency [7] | max activation [8] -1.93% | Potency [9] | Potency [10] | Potency [11] | Potency [16] | Potency [14]

CC(C)(C)C1CCCCC1=O (stereo unspecified)
inactive: Potency [1] | Potency [2] | Potency [3] | Potency [4] | outcome [5] | Potency [6] | Potency [7] | Potency [11] | Potency [12] | Potency [15] | Potency [13] | Potency [14]

CCC/C=C/CO
inactive: Potency [1] | Potency [2] | Potency [3] | Potency [4] | outcome [5] | Potency [6] | Potency [7] | Potency [11] | Potency [12] | Potency [15] | Potency [13] | Potency [16] | Potency [14]

NS(=O)(=O)c1cc(-c2nn[nH]n2)c(NCc2cccs2)cc1Cl
inactive: Potency [1] | Potency [2] | Potency [3] | Potency [4] | outcome [5] | Potency [6] | Potency [9] | Potency [10] | Potency [11] | Potency [12] | Potency [16]
active: Potency [7] 13.3 µM | Potency [15] 24.5 µM

COc1nc(C)nc(NC(=O)NS(=O)(=O)c2ccccc2OCCCl)n1
active: Potency [13] 35.4 µM
inactive: Potency [1] | Potency [2] | Potency [3] | Potency [4] | outcome [5] | Potency [6] | Potency [7] | Potency [11] | Potency [12] | Potency [15] | Potency [16]

Source: PubChem BioAssay (Tox21)
